Screening data as filed in PubChem BioAssay.
RAM network inh: blocks the yeast RAM network; actives 1.8% (n = 190,000); inhibition, % at 50 µM; S. cerevisiae dse1pr::URA3 reporter, 5-FOA growth OD615, 2 d; analog-sensitive cbk1-as2 kinase mutant strain;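 active = inhibition above a set limit, 3 SD over mean compound inhibition, cut at about 8.4% in these data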;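 note: 0% = DMSO-only wells with no growth and 100% = 10 µM 1-NA-PP1 full growth; inhibition rescues growth on 5-FOA so higher OD means more RAM inhibition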
EP2 antag: EP2 receptor (human) inhibition; P43116; C6 glioma cells expressing human EP2, cAMP TR-FRET; cells stimulated with saturating PGE2; inhibition, % at 25 µM; actives 0.52% (n = 260,000);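 active = percent inhibition above 40 after rounding to a whole number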;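 note: rat C6 glioma host cells with rolipram phosphodiesterase inhibitor present; the protocol text gives 20 µM as final concentration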
Target sequence (P43116 whole entry, looked up): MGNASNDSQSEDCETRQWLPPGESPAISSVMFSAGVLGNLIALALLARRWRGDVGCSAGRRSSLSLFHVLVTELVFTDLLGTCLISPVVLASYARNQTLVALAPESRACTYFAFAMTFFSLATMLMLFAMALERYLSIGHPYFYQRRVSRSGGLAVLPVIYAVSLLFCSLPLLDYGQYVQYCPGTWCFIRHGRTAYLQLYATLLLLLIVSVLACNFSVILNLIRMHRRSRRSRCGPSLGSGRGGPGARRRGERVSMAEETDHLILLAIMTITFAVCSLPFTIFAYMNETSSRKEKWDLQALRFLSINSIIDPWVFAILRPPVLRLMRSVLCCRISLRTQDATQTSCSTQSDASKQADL
PG9 Ab binder: PG9 antibody binding by small molecule; inhibition, % at 6.7 µM; TR-FRET gp120-PG9 antibody binding; AID 624416; actives 0.43% (n = 360,000); in the data active = inhibition above about 8.5%
SKN-1 inh: inhibitors of C. elegans SKN-1 | actives 0.49% (n = 360,000) | C. elegans VP596 Pgst-4::GFP/RFP ratio, acrylamide-induced, 24 h | AID 624304 | inhibition, % at 21.8 µM;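 active = interference check ratio from 0.5 to 1.5 plus GFP to RFP signal ratio inhibition reaching or exceeding a fixed threshold, cut at about 30% in these data, passing the limit was not always enough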
NR1D1 modulator: Rev-erb alpha (human) modulation; Rev-erbα–FITC-DNA binding, fluorescence polarization, 90 min; activity, % at 10 µM; actives 0.79% (n = 370,000); AID 1259318;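 active = activity above about 14%, limit read from the data; passing the limit was not always enough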;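 note: 0% = DMSO wells with 35 nM protein and 100% = DMSO wells with 750 nM protein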
EP2 modulator: EP2 receptor (human) modulation. P43116. EP2-expressing cells, cAMP HTRF FRET, PGE2 co-stimulation. actives 0.83% (n = 260,000). induction, % at 25 µM. AID 940;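 active = compounds whose cAMP rise, as percent of the full-agonist control response, exceeds 60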;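 note: rat C6 glioma line stably carrying human EP2 under a CMV promoter; the protocol text gives 20 µM as final concentration; 100% = response of wells given 1 µM PGE2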
Rev-erbA confirm: Rev-erb alpha (human) modulation, hit confirmation; shares compounds with NR1D1 modulator; Rev-erb alpha FITC-DNA binding, fluorescence polarization, 90 min; activation, % at 25 µM; actives 61% (n = 3,000); AID 1259319;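 active = activation at or above a set limit, or at least 3 SD above the negative control mean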;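 note: 0% = 35 nM protein with DMSO and 100% = 750 nM protein high control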
RORg DNA counter: affects RORgamma DNA binding in a Rev-erb alpha counter-screen; AID 1259320; purified RORgamma protein-FITC-DNA binding, fluorescence polarization; IC50, µM; shares compounds with NR1D1 modulator; actives 8% (n = 910);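 active = Compounds whose fitted half-maximal concentration for disrupting protein-DNA binding is below 10 micromolar; the record names Rev-erb in its text, so the target is in doubt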
The depositor's hits bear a star; i = inactive; . = not tested or not shown. Only some compounds are listed: those with a hit (about 2.9% of all), similar ones and a draw of the others.

SMILES	RAM network inh	EP2 antag	PG9 Ab binder	SKN-1 inh	NR1D1 modulator	EP2 modulator	Rev-erbA confirm	others
CCn1c(=O)cc(OCC(=O)N2CCCCCC2)c2ccccc21	0.4	1.8	0.9	13.7	-3.0	8.1	.
Cc1nc(SCC(=O)NC2CCCC2)c2oc3ccccc3c2n1	.	.	-2.8	17.9	35.2*	.	652.5*	RORg DNA counter=>40
Cc1c(C(N)=O)sc2ncn(CC(=O)OC3CCCCC3)c(=O)c12	.	10.9	.	.	.	-43.3	.
CCCc1c(O)nc(SCC(=O)Nc2ccccc2F)[nH]c1=O	.	6.5	.	.	.	18.8	.
COc1ccc(-c2oc(=O)c3cc(OC)c(OC)cc3c2C#CC2(O)CCCCC2)cc1	.	.	-0.4	11.4	27.0*	.	-2.6
CC(C)CCNCC(O)CON=C1c2ccccc2-c2ccccc21 (stereo not drawn)	-1.4	1.9	0.1	-9.1	1.7	11.9	.
Cc1ccccc1NC(=O)Nc1ccc2c(c1)C(=O)N(C)[C@H]1CC[C@H](CC(=O)NCC3CC3)O[C@@H]1CO2	.	.	.	.	29.8*	.	14.3*
COc1ccc(-c2nc(CSCC(=O)NCc3ccc4c(c3)OCO4)c(C)o2)cc1OC	0.3	8.3	-3.3	-10.8	5.4	-20.8	.
CC(=O)NC(Cc1ccccc1)C(=O)NC1CCN(C(=O)NCc2ccccc2)CC1 (stereo not drawn)	.	.	-1.1	-5.8	2.4	.	.
COc1ccc(CNC(=O)COC(=O)c2cc(-c3ccc(Cl)s3)nc3ccccc23)cc1	5.1	.	5.6	-6.0	120.7*	29.2	60.9*
O=C(CCCOc1ccc(Cl)cc1Cl)NNC(=O)c1ccc(NC(=O)c2ccccc2)cc1	4.9	4.5	1.6	-6.8	73.8*	2.9	99.0*	RORg DNA counter=>40
CCCN1C(=O)S/C(=C/c2ccc(N3CCOCC3)o2)C1=O	.	-0.2	-11.5	-1.4	47.1*	-25.4	44.7*	RORg DNA counter=>40
COC(=O)c1c(-c2ccccc2)csc1NC1=NS(=O)(=O)c2ccccc21	2.4	0.6	-2.4	-7.1	30.8*	-25.9	11.9
Cc1cc(C)nc(N2CCC(C(=O)NNC(=O)Cc3ccccc3)CC2)n1	.	3.6	-1.7	4.5	3.1	-13.8	.
CCc1ccccc1NS(=O)(=O)c1ccc2[nH]cc(C(=O)NCC3CCCO3)c(=O)c2c1 (stereo not drawn)	3.8	.	7.9	4.9	7.0	8.9	.
Cc1ccc(NC(=O)c2sc3ncn(CC(=O)N4CCOCC4)c(=O)c3c2C)c(Br)c1	.	.	-1.1	2.6	27.8*	.	6.5
O=C(Nc1c(C(=O)Nc2cccc(F)c2)oc2ccccc12)c1ccc2c(c1)OCO2	6.5	5.7	0.2	12.9	51.1*	57.6	16.6
CCc1ccc(NC(=O)C2CCN(c3nccc(C)n3)CC2)cc1	.	10.1	.	.	.	-11.2	.
Cc1ccc(NC(=O)c2sc3ncnc(N4CCN(c5ccccn5)CC4)c3c2C)c(C)c1	.	.	1.3	-2.0	7.7	.	.
CCN(CC)c1ccc(NC(=O)c2ccc3c(c2)OCO3)cc1	.	.	-11.1	-0.2	15.7*	.	1.4
COc1ccccc1CC(=O)Nc1ccccc1C(=O)O	-0.7	4.2	2.1	3.5	1.9	7.5	.
CCOC(=O)C1CCN(C(c2cc3ccc(C)c(C)c3[nH]c2=O)c2nnnn2C2CCCCC2)CC1 (stereo not drawn)	0.0	6.5	-1.9	9.9	68.9*	-51.1	96.9*
COC(=O)c1cc(-c2ccccc2)c2c(=O)n(C)c(=O)n(C)c2n1	0.4	10.5	.	.	.	17.3	.
CCN1C(=O)/C(=C/c2ccc(N3CCCC3)cc2)NC1=S	1.7	6.9	-8.8	34.7	56.3*	-21.6	48.7*	RORg DNA counter=>40
N#Cc1c2ncn(CC(=O)c3ccc(Br)cc3)c(=O)c2c2n1CCC2	4.9	8.7	7.7	-9.0	16.9*	6.2	7.5
SMILES	RAM network inh	EP2 antag	PG9 Ab binder	SKN-1 inh	NR1D1 modulator	EP2 modulator	Rev-erbA confirm	others
Cc1csc(NC(=O)c2cc3c(C)nn(Cc4ccccc4Cl)c3s2)n1	2.2	9.0	2.0	6.6	22.1*	-22.0	16.7*
O=C(Nc1nnc(-c2ccncc2)s1)c1ccccc1	.	13.7	.	.	.	-0.8	.
CN(C)/C=C/c1oc2ccc(O)cc2c1[N+](=O)[O-]	4.3	15.1	-26.9	27.7	37.1*	-26.0	17.2
Cc1ccc(Cc2c(-c3ccc(Br)cc3)nc3ccc(Br)cn23)cc1	.	.	3.8	4.9	24.3*	.	21.9*
O=C(NCc1ccco1)c1sc2ccccc2c1Cl	2.0	15.2	0.5	25.1	0.6	-17.7	.
COc1ccc(-c2oc3ccccc3c(=O)c2OC(=O)c2ccc(C)cc2)cc1	5.8	10.1	0.0	-2.5	21.6*	37.8	35.5*	RORg DNA counter=>40
COc1ccc(C(CNS(=O)(=O)c2cn(C)nc2C)c2c[nH]c3ccccc23)cc1 (stereo not drawn)	.	7.2	.	.	.	-32.9	.
COc1ccc(C)cc1N(CC(=O)N1CCN(Cc2ccc3c(c2)OCO3)CC1)S(C)(=O)=O	.	7.3	.	.	.	-19.9	.
CCCCNC(=O)C(C#N)c1nc2ccccc2nc1N1CCCC1 (stereo not drawn)	0.9	.	.	.	.	13.1	.
Cn1nnnc1-c1cc(Br)ccc1NC(=O)c1ccccc1	7.2	15.0	-1.7	9.3	72.4*	10.7	46.1*	RORg DNA counter=>40
CC(=O)Nc1ccc(C(C#N)c2ccccc2)cc1 (stereo not drawn)	1.6	5.5	-3.5	5.1	3.2	-9.0	.
c1csc(-c2cc3cccnc3n2CCN2CCOCC2)c1	.	10.8	.	.	.	-3.6	.
